# From PubChem BioAssay (Tox21)
# “And” between values parts separate entries of the source, which are not always exact repeats. Equal values may be shown once. Records with an inconclusive call do not appear. Entries that show only a call come without a potency. The source made the active and inactive calls. Unless noted, calls come from the whole dose curve; as a rule, active = well fitted curve in the direction sought with a large enough effect in the repeat runs; inconclusive = weak or mixed curves; inactive = no such curve, though single readings can be large; an effect the other way counts as inactive or inconclusive.
# Assays:
# [1] = qHTS assay to test for compound auto fluorescence at 535 nm (green) in HEK293 cells (AID 720680)
# [2] = qHTS assay to test for compound auto fluorescence at 460 nm (blue) in HEK293 cell free culture (AID 720681)
# Method in brief: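 Blue fluorescence (Ex 405/Em 460 nm, triamterene-equivalent) was read immediately after pin transfer of compound or DMSO into medium (DMEM, 10% FBS) without cells.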
# [3] = qHTS assay to test for compound auto fluorescence at 535 nm (green) in HEK293 cell free culture (AID 720682)
# Method in brief: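 DMEM + 10% FBS, cell-free; cpd or DMSO pinned in; Ex485/Em535 read; output as fluorescein-equivalent signal.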
# [4] = qHTS assay to test for compound auto fluorescence at 590 nm (red) in HEK293 cell free culture (AID 720683)
# Method in brief: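 Red-channel autofluorescence of compounds in culture medium (DMEM, 10% FBS), no cells, measured at 540/590 nm. Rose Bengal sodium is the reference fluorophore for equivalence.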
# [5] = qHTS assay to test for compound auto fluorescence at 590 nm (red) in HepG2 cell free culture (AID 720684)
# Method in brief: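 Cell-free; medium MEM + 10% FBS; compound or DMSO added by pintool; read Ex 540/Em 590 nm; Rose Bengal sodium as red reference fluorophore.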
# [6] = qHTS assay to test for compound auto fluorescence at 460 nm (blue) in HepG2 cell free culture (AID 720685)
# Method in brief: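 Cell-free plates of MEM plus 10% FBS received 23 nL compound or DMSO vehicle; blue-channel (405/460 nm) intensity scored against triamterene as reference fluorophore.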
# [7] = qHTS assay to test for compound auto fluorescence at 535 nm (green) in HepG2 cell free culture (AID 720686)
# [8] = qHTS assay to test for compound auto fluorescence at 460 nm (blue) in HepG2 cells (AID 720687)
# Method in brief: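 Blue-channel autofluorescence (Ex/Em 405/460 nm, triamterene-equivalent) was measured after 1 hr compound exposure at 37 C, 5% CO2. Cells were HepG2, plated overnight at 37 C in MEM plus 10% FBS.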
# [9] = molecular target: Glucocorticoid receptor (Homo sapiens) (UniProt P04150); assay: qHTS assay to identify small molecule agonists of the glucocorticoid receptor (GR) signaling pathway (AID 720691; active = well fitted activation curve with a large enough effect in the signal ratio in the repeat runs, not every such curve was filed as active; the % refers to the signal ratio; note: potency is the fitted concentration of half-maximal effect)
# Chain of Glucocorticoid receptor (Homo sapiens) (P04150 whole entry, looked up): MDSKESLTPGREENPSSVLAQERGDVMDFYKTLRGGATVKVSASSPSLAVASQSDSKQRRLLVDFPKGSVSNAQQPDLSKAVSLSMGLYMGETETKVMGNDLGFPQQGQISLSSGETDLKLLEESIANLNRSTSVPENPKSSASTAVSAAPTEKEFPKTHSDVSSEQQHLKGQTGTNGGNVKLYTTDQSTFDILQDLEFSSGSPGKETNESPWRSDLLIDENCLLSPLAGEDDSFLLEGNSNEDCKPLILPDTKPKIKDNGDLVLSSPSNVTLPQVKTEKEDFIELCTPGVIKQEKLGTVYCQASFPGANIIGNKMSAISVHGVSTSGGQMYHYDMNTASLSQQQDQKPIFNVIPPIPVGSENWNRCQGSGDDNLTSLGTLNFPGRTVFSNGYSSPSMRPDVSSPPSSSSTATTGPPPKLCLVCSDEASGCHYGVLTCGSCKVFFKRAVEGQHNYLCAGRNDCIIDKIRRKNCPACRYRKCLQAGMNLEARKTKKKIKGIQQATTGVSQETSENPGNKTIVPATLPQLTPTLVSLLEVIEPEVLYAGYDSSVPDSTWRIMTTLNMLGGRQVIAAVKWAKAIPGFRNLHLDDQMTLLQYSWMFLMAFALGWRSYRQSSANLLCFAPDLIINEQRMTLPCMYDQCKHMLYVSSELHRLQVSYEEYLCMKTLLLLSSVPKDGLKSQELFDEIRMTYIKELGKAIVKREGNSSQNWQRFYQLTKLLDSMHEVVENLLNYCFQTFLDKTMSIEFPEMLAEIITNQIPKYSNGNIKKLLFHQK
# Method in brief: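 Compounds in DMSO, alongside positive controls, were added to GR-bla HeLa reporter cells and incubated 18 h at 37 C; GRE-driven beta-lactamase was detected by fluorescence after 2 h with FRET substrate at room temperature.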
# [10] = molecular target: Glucocorticoid receptor (Homo sapiens) (UniProt P04150); assay: qHTS assay to identify small molecule antagonists of the glucocorticoid receptor (GR) signaling pathway (AID 720692; active = well fitted inhibition curve with a large enough effect in the signal ratio in the repeat runs, not every such curve was filed as active; the % refers to the signal ratio; note: potency is the fitted concentration of half-maximal effect)
# Method in brief: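 In a 1536-well cell format, compounds were added 4 h after seeding GR-bla HeLa cells, together with dexamethasone at 5 nM final; reporter activity was measured by FRET-substrate fluorescence following 18 h at 37 C.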
# [11] = qHTS assay to identify small molecule antagonists of the glucocorticoid receptor (GR) signaling pathway - cell viability counter screen (AID 720693); note: nearly all actives have a fitted effect of over 55% in size; note: potency is the fitted concentration of half-maximal effect
# [12] = qHTS assay for identifying genotoxic compounds that show differential cytotoxicity against isogenic chicken DT40 cell lines with known DNA damage response pathways - wild type cell line (AID 743012); note: nearly all actives have a fitted effect of over 60% in size; note: potency is the fitted concentration of half-maximal effect
# Method in brief: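 Viability of DNA repair-proficient chicken DT40 cells was assessed by CellTiter-Glo luminescence following 40 h compound exposure at 37 C/5% CO2.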
# [13] = qHTS assay for identifying genotoxic compounds that show differential cytotoxicity against isogenic chicken DT40 cell lines with known DNA damage response pathways - Rev3 mutant cell line (AID 743014); note: nearly all actives have a fitted effect of over 55% in size; note: potency is the fitted concentration of half-maximal effect
# [14] = qHTS assay for identifying genotoxic compounds that show differential cytotoxicity against isogenic chicken DT40 cell lines with known DNA damage response pathways - Rad54/Ku70 mutant cell line (AID 743015); note: nearly all actives have a fitted effect of over 60% in size; note: potency is the fitted concentration of half-maximal effect
# [15] = qHTS assay to identify small molecule antagonists of the androgen receptor (AR) signaling pathway - cell viability counter screen (AID 743033; note: nearly all actives have a fitted effect of over 45% in size)
# [16] = qHTS assay to identify small molecule antagonists of the androgen receptor (AR) signaling pathway using the MDA cell line - cell viability counter screen (AID 743041; note: nearly all actives have a fitted effect of over 45% in size)
# Method in brief: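 Viability read by CellTiter-Fluor fluorescence in the same wells as the antagonist screen, added after 15.5 h of a 16 h, 37C exposure. Human breast carcinoma MDA-kb2 AR-luc cells, compounds co-dosed with agonist R1881.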
# [17] = molecular target: Androgen receptor (Homo sapiens) (UniProt P10275); assay: qHTS assay to identify small molecule antagonists of the androgen receptor (AR) signaling pathway (AID 743035; active = well fitted inhibition curve with a large enough effect in the signal ratio in the repeat runs, not every such curve was filed as active; the % refers to the signal ratio)
# Chain of Androgen receptor (Homo sapiens) (P10275 whole entry, looked up): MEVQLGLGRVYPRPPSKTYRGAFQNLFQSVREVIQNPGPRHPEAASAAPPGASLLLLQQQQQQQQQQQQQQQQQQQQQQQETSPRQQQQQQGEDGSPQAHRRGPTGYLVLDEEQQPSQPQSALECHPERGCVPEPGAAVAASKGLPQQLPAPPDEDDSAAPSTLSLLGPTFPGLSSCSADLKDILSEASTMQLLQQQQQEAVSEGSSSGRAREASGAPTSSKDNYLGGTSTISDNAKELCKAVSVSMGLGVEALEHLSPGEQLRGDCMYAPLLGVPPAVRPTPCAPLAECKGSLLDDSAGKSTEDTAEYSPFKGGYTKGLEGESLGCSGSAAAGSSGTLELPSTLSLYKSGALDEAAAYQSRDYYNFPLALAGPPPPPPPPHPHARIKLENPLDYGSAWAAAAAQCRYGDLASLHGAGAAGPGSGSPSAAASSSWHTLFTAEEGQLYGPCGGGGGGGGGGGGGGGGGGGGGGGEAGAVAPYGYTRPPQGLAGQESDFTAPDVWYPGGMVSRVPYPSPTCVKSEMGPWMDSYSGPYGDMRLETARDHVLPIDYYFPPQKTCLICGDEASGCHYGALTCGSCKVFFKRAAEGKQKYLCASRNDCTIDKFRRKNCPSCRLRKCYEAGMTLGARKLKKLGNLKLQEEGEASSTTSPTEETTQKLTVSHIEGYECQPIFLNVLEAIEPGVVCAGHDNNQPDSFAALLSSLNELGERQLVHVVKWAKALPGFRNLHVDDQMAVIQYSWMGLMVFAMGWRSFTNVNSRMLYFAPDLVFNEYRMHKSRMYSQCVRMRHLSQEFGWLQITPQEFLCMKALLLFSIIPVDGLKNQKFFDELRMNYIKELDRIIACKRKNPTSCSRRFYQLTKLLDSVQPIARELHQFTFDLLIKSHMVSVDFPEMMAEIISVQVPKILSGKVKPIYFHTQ
# Method in brief: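 Reporter HEK293 cells were exposed to compounds and R1881 overnight (16 h, 37C); beta-lactamase activity was then quantified by FRET fluorescence.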
# [18] = molecular target: Androgen receptor (Homo sapiens) (UniProt P10275); assay: qHTS assay to identify small molecule agonists of the androgen receptor (AR) signaling pathway (AID 743036; active = well fitted activation curve with a large enough effect in the signal ratio in the repeat runs, with a control signal flat, not every such curve was filed as active; the % refers to the signal ratio)
# Method in brief: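 Screening used 2,000 AR-bla HEK293 cells per well, treated 16 h at 37C with test compounds in DMSO alongside positive and DMSO-only controls; beta-lactamase activity was then read by LiveBLAzer B/G FRET fluorescence after 2 h at room temperature.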
# [19] = molecular target: Androgen receptor (Homo sapiens) (UniProt P10275); assay: qHTS assay to identify small molecule agonists of the androgen receptor (AR) signaling pathway using the MDA cell line (AID 743040; note: nearly all actives have a fitted effect of over 20% in size)
# Method in brief: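 Luciferase agonist assay: 16 h compound exposure at 37C without CO2 in MDA-kb2 AR-luc cells, whose MMTV promoter responds to both AR and GR. Luminescence measured after 30 min room-temperature incubation with ONE-Glo.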
# [20] = molecular target: Androgen receptor (Homo sapiens) (UniProt P10275); assay: qHTS assay to identify small molecule antagonists of the androgen receptor (AR) signaling pathway using the MDA cell line (AID 743042; note: nearly all actives have a fitted effect of over 55% in size)
# Method in brief: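 Antagonist mode: compounds plus R1881 agonist added to MDA-kb2 AR-luc cells, incubated 16 h at 37C. Luciferase reporter luminescence quantified, with multiplexed CellTiter-Fluor readout for cell viability.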
SMILES,Potency [1],Potency [2],Potency [3],Potency [4],Potency [5],Potency [6],Potency [7],Potency [8],Potency [9],Potency [10],Potency [11],Potency [12],Potency [13],Potency [14],Potency [15],Potency [16],Potency [17],outcome [18],Potency [19],Potency [20]
CCCCCCCCCCCCCO,inactive,inactive,inactive,inactive,inactive,inactive,inactive,inactive,inactive,inactive,inactive,inactive,inactive,inactive,inactive,inactive,,,,
COc1ccc2nc(N)sc2c1,inactive,inactive,inactive,inactive,inactive,inactive,inactive,inactive,inactive,inactive,inactive,inactive,inactive,,inactive,inactive,inactive,inactive,inactive,inactive
c1ccc2cc3ccccc3cc2c1,inactive,inactive,inactive,inactive,inactive,inactive,inactive,inactive,inactive,inactive,inactive,inactive,inactive,inactive,inactive,inactive,,,,
C[C@]12CC[C@@H]3c4ccc(O)cc4CC[C@H]3[C@@H]1CC[C@H]2O,inactive,inactive,inactive,inactive,inactive,inactive,inactive,inactive,inactive,6.27 µM (active),17.4 µM (active),44 µM (active) and 48.6 µM (active),24.8 µM (active) and 48.6 µM (active),,inactive,inactive,,,,
O=C(O)c1ccc(O)cc1,inactive,inactive,inactive,inactive,inactive,inactive,inactive,,inactive,inactive,inactive,inactive,inactive,inactive,inactive,inactive,,,,
CC(C)[N+](C)(CCOC(=O)C1c2ccccc2Oc2ccccc21)C(C)C,inactive,inactive,inactive,inactive,inactive,inactive,inactive,,inactive,inactive,inactive,inactive,inactive,inactive,inactive,inactive,,,,
CC(=O)O[C@]1(C(C)=O)CC[C@H]2[C@@H]3C=C(C)C4=CC(=O)CC[C@]4(C)[C@H]3CC[C@@]21C,inactive,inactive,inactive,inactive,inactive,inactive,inactive,inactive,51.2 nM (active) and 61.6 nM (active),91 nM (active) and 77.6 nM (active),inactive,,12.7 µM (active) and 17.2 µM (active),15.4 µM (active),inactive,inactive,,,,
Cc1ccc(C(C)(C)C)cc1,inactive,inactive,inactive,inactive,inactive,inactive,inactive,inactive,,,inactive,,inactive,inactive,inactive,inactive,,,,
CCCOCCO,inactive,inactive,inactive,inactive,inactive,inactive,inactive,inactive,inactive,inactive,inactive,inactive,inactive,,inactive,inactive,,,,
OC[C@H]1O[C@@H]2O[C@H]3[C@H](O)[C@@H](O)[C@@H](O[C@H]4[C@H](O)[C@@H](O)[C@@H](O[C@H]5[C@H](O)[C@@H](O)[C@@H](O[C@H]6[C@H](O)[C@@H](O)[C@@H](O[C@H]7[C@H](O)[C@@H](O)[C@@H](O[C@H]1[C@H](O)[C@H]2O)O[C@@H]7CO)O[C@@H]6CO)O[C@@H]5CO)O[C@@H]4CO)O[C@@H]3CO,inactive,inactive,inactive,inactive,inactive,inactive,inactive,inactive,inactive,inactive,inactive,inactive,inactive,inactive,inactive,inactive,,,,
COC(=O)CC(=O)OC,inactive,inactive,inactive,inactive,inactive,inactive,inactive,,inactive,inactive,inactive,inactive,inactive,inactive,inactive,inactive,,,,
O=S1(=O)CCCO1,inactive,inactive,inactive,inactive,inactive,inactive,inactive,,inactive,inactive,inactive,inactive,inactive,inactive,inactive,inactive,,,,
C[C@]12C=CC(=O)C=C1CC[C@H]1[C@@H]3C[C@@H](O)[C@](O)(C(=O)CO)[C@@]3(C)C[C@H](O)[C@@]12F,inactive,inactive,inactive,inactive,inactive,inactive,inactive,inactive,301 nM (active) and 61.6 nM (active),,inactive,68.6 µM (active),8.63 µM (active),,inactive,inactive,,,,
O=C1CCc2ccccc2O1,inactive,inactive,inactive,inactive,inactive,inactive,inactive,inactive,inactive,inactive,inactive,inactive,inactive,inactive,inactive,inactive,,,,
Cc1ccc(N)c([N+](=O)[O-])c1,inactive,inactive,inactive,inactive,inactive,inactive,inactive,inactive,inactive,inactive,inactive,inactive,inactive,,inactive,inactive,,,,
